GCN5L2 inh: qHTS Assay for Inhibitors of GCN5L2. GCN5L2 HAT assay, ThioGlo1 CoA-SH fluorescence. Potency, µM (titrated, usually from 58.9 µM), for inactives: top-dose activity change, negative = inhibition, actives largely listed as inhibitors. Histone acetyltransferase KAT2A (Homo sapiens), Q92830. 390,000 tested, 0.21% active
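Compounds, pin-transferred from DMSO stocks, meet 20nM GCN5L2 for 15 min before the reaction begins with H3(1-25) peptide (75uM) and acetyl-CoA (70uM). Thiol-reactive ThioGlo1 reports CoA release over 20 min at room temperature.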
TDP1 inh: qHTS Assay for Inhibitors of Tyrosyl-DNA Phosphodiesterase (TDP1). Tyrosyl-DNA phosphodiesterase 1 (Homo sapiens), Q9NUW8. 350,000 tested, 0.28% active. Potency, µM (doses to about 130 µM), without a hit: at the top dose activity change, negative = inhibition, actives largely listed as inhibitors. recombinant TDP1, AlphaScreen DNA substrate cleavage; further: nearly all actives have a fitted effect of over 40% in size
Target sequence (Q9NUW8 whole entry, looked up): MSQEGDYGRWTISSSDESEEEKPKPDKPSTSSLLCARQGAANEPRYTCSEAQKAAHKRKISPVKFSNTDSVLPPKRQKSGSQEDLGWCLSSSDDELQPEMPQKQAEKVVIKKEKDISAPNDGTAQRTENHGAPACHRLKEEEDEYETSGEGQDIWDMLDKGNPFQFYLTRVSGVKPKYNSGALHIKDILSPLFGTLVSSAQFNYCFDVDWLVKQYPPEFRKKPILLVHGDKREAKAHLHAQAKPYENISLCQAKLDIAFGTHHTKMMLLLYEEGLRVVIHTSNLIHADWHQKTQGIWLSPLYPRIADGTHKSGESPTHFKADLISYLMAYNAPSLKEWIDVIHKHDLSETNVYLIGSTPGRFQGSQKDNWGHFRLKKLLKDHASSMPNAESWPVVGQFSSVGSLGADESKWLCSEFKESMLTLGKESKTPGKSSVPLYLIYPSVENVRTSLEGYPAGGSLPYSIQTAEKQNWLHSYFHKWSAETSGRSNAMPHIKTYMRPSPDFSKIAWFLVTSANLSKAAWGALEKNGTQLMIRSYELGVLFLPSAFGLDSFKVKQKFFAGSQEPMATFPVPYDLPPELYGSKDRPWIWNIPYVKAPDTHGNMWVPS
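Tdp1 1 nM final; 15 min RT w/ cpd; substrate 15 nM, 5 min; beads 10 ug/ml, 10 min; AlphaScreen read. Neg ctrl: no enzyme.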
RGS4 inhibitor: Inhibitors of Regulator of G Protein Signaling (RGS) 4: qHTS; Regulator of G-protein signaling 4 (Homo sapiens), P49798; Transcreener GDP fluorescence polarization, RGS4-accelerated GTP hydrolysis; Potency, µM (titrated, usually from 114 µM), for the others: at the highest dose activity change, negative = inhibition, usual class: inhibitors; 390,000 tested, 0.039% active; further: nearly all actives have a fitted effect of over 75% in size
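MLSMR compounds (23 nl, pin-transferred) preincubated 10 min at room temperature with a 500nM (2x) first reagent, then RGS4 at 900nM (2x) plus Transcreener GDP mix added; fluorescence polarization (620/688 nm) read before and after 90 min at 30 °C.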
RECQ1 inh-1: qHTS Assay for Inhibitors of RecQ-Like Dna Helicase 1 (RECQ1); ATP-dependent DNA helicase Q1 (Homo sapiens), P46063; RECQ1 DNA unwinding, red fluorescence kinetic read; Potency, µM (titrated, usually from 57.3 µM), without a hit: at the highest dose activity, negative = inhibition, usual class: inhibitors; 240,000 tested, 0.54% active;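 further: plate controls were vehicle for no effect and no enzyme for full effect; nearly all actives have a fitted effect of over 30% in size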
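50 nM RECQ1T1 preincubated 15 min with compound in Tris pH 8.0 buffer with MgCl2, DTT, Tween-20 and 2.5 ug/ml poly(dI-dC); started with 200 nM TAMRA/BHQ-2 forked duplex and 2 mM ATP. Unwinding read as fluorescence (525/598 nm), two reads 2 h apart.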
APE1 inh-1: qHTS Assay for Inhibitors of the Human Apurinic/apyrimidinic Endonuclease 1 (APE1) | recombinant APE1, TAMRA/BHQ-2 abasic DNA cleavage fluorescence | DNA repair nuclease/redox regulator APEX1 (Homo sapiens), P27695 | Potency, µM (series often up to 65.8 µM), without a hit: at the top dose activity change, negative = inhibition, hits mostly inhibitors | AID 2517, 2012 | 350,000 tested, 0.35% active;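 further: plate controls were vehicle for no effect and reference inhibitor for full effect; nearly all actives have a fitted effect of over 55% in size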
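Step 1: APE1 (0.75 nM) with compound, 15 min RT. Step 2: add 50 nM fluorophore/quencher THF duplex. Step 3: three fluorescence reads 60 s apart (525/598 nm); read 3 minus read 1 = reaction progress.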
BLM helicase inh: qHTS Assay for Inhibitors of Bloom's syndrome helicase (BLM) | AID 2528, 2010 | Potency, µM (titrated, usually from 56.1 µM), for the others: at the top dose activity change, negative = inhibition, hits mostly inhibitors | recombinant BLM DNA unwinding, fluorescence dequenching | 350,000 tested, 0.2% active;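 further: plate controls were vehicle for no effect and no enzyme for full effect; nearly all actives have a fitted effect of over 35% in size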
DNA dye displace: Counterscreen for APE1 Inhibitors: Fluorescent Dye Displacement Assay; DNA fluorescent dye displacement counterscreen, fluorescence; Potency, µM (top dose mostly 28.5 µM), for the others: top-dose activity change, negative = inhibition, usual class: inhibitors; shares compounds with APE1 inh-1; 480 tested, 7% active;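 further: loss of thiazole orange fluorescence as the dye is displaced from duplex DNA; 0% = ThO with dsDNA and no compound and -100% = ThO without dsDNA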
Endo IV inh: Counterscreen for APE1 Inhibitors: qHTS Assay for Inhibitors of Endonuclease IV; 560 tested, 4% active; shares compounds with APE1 inh-1; E. coli Endo IV, fluorogenic AP-site DNA cleavage; Potency, µM (highest dose often 27.1 µM), inactives show top-dose activity change, negative = inhibition, most hits filed as inhibitors;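 further: plate controls were uninhibited enzyme wells for no effect and no enzyme buffer wells for full effect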
APE1 inh-2: Confirmation qHTS Assay for Inhibitors of the Human Apurinic/apyrimidinic Endonuclease 1 (APE1). shares compounds with APE1 inh-1. purified APE1, fluorogenic abasic-site DNA cleavage. Potency, µM (series often up to 57.1 µM), for the others: top-dose activity change, negative = inhibition, usual class: inhibitors. 750 tested, 44% active; further: nearly all actives have a fitted effect of over 30% in size
APE1 FP: qHTS FP-Based Assay for Inhibitors of the Human Apurinic/apyrimidinic Endonuclease 1 (APE1). APE1 binding to TAMRA-labelled double-stranded DNA, fluorescence polarization displacement. shares compounds with APE1 inh-1. 480 tested, 7% active. AID 2573, 2010. Potency, µM (doses to about 28.5 µM), for the others: top-dose activity, negative = inhibition, usual class: inhibitors
RECQ1 inh conf: Confirmation qHTS Assay for Inhibitors of RecQ-Like Dna Helicase 1 (RECQ1). RECQ1 helicase DNA unwinding, fluorescence. 610 tested, 28% active. shares compounds with RECQ1 inh-1. Potency, µM (series often up to 229 µM), for inactives: at the highest dose activity change, negative = inhibition, most hits filed as inhibitors; further: nearly all actives have a fitted effect of over 45% in size
RECQ1 ADP FP: Counterscreen for RECQ1 Inhibitors: ADP Fluorescence Polarization Displacement Assay; shares compounds with RECQ1 inh-1; ADP fluorescence polarization displacement counterscreen; Potency, µM (top dose mostly 228 µM), for inactives: at the highest dose activity change, negative = inhibition, actives largely listed as inhibitors; 530 tested, 27% active; AID 2711, 2010; further: nearly all actives have a fitted effect of over 45% in size
RECQ1 inh-2: Confirmation qHTS Assay for Inhibitors of RecQ-Like Dna Helicase 1 (RECQ1) - Round 2 Cherry Picks; shares compounds with RECQ1 inh-1; recombinant RECQ1 DNA unwinding, red fluorescence; Potency, µM (series often up to 119 µM), without a hit: top-dose activity, negative = inhibition, usual class: inhibitors; 1,100 tested, 15% active; further: nearly all actives have a fitted effect of over 50% in size
Active calls of the source: *; i = inactive; ? = inconclusive; . = no result shown; ! = not confirmed by another sample; [ ] = dose if it differs, or a comment. This is a sample that favours compounds with a hit; in the whole collection about 0.87% have one here. The call rests on the fitted dose curve; in most records, active means well fitted curve in the direction sought with a large enough effect; inconclusive means small, poorly fitted or top-dose-only effect, or another doubt; inactive means no such curve, though single readings can be large; an effect the other way counts as inactive or inconclusive. Unless noted, on the % scale 0 is the no-effect control and ±100 the full control effect; potency means the concentration at half of the fitted maximal effect.

SMILES	GCN5L2 inh	TDP1 inh	RGS4 inhibitor	RECQ1 inh-1	APE1 inh-1	BLM helicase inh	DNA dye displace	Endo IV inh	APE1 inh-2	APE1 FP	RECQ1 inh-2	others
COc1cccc(NC(=O)C(OC(=O)CNC(=O)c2ccccc2)c2ccccc2)c1 (stereo not drawn)	.	0%	.	.	.	.	.	.	.	.	.
CC(C)c1nnc(NC(=O)c2ccc(N3C(=O)CCC3=O)cc2)s1	6%	0%	-11%	5%	-4%	0%	.	.	.	.	.
Clc1ccc(Nc2nc(N3CCOCC3)nc(N3CCOCC3)n2)cc1Cl	-12%	-1%	12%	.	-21%	0%	.	.	.	.	.
O=C(CCS(=O)(=O)c1ccc(Br)cc1)NCc1ccco1	-6%	.	12%	.	-31%	-10%	.	.	.	.	.
Cc1c(C(=O)OCc2ccccc2)[nH]c2c1C(=O)CC(c1ccco1)C2 (stereo not drawn)	-16%	?	-46%	32µM*	25µM*	-24%	6%	3%	14µM*	-40%	?
O=C1CCCC2=C1C(c1ccco1)Nc1ccc3ccccc3c12 (stereo not drawn)	?	?	?	10µM*	14µM*	-28%	-9%	4%	4µM*	?	16µM*	RECQ1 inh conf=25µM*;RECQ1 ADP FP=50µM*
Cc1c2c(c(O)c3c(O)cccc13)C(=O)O[C@H]2C1C(N(C)C)C(O)=C(C(N)=O)C(=O)[C@H]1O (stereo partly drawn)	3.2µM*	.	.	3.2µM*	2µM*	18µM*	10µM*	-4%[57.1 µM]	1.4µM*	2.2µM*	?	RECQ1 inh conf=40µM*;RECQ1 ADP FP=16µM*
CC1(C)CCCN(C(=O)c2coc(=O)c(Br)c2)C1	-25%	6.3µM*	-32%	11µM*	4µM*	30%	.	.	1.3µM*	.	.	RECQ1 inh conf=20µM*;RECQ1 ADP FP=-6%[91.9 µM]
O=P1(O)OP(=O)(O)OP(=O)(O)O1.[Al]	31%	8%	.	-6%	-3%	1%	.	.	.	.	.
CC(=O)OCCNc1cc(SCc2ccco2)c2nonc2c1[N+](=O)[O-]	-2%	.	-22%	7.1µM*	13µM*	-19%	-8%	-3%	14µM*	-6%	-23%	RECQ1 inh conf=20%[114 µM]
Cc1ccc(/C=C2/C(=O)c3ccc(C(=O)O)cc3C2=O)o1	-3%	3.5µM*	?	7.1µM*	8.9µM*	75%	.	.	?	.	.	RECQ1 inh conf=24%[114 µM];RECQ1 ADP FP=45µM*
COc1ccccc1C(=O)N=Nc1c(O)[nH]c2ccc([N+](=O)[O-])cc12	-9%	6%	10%	-7%	2%	-7%	.	.	.	.	.
COCCOC(=O)c1[nH]c2c(c1C)C(=O)CC(c1ccco1)C2 (stereo not drawn)	-18%	.	-31%	35µM*	18µM*	?	-9%	4%	7.9µM*	-29%	?
O=C(CSc1nccc(=O)[nH]1)N1N=C2/C(=C/c3ccco3)CCCC2C1c1ccco1 (stereo not drawn)	?	?	-31%	16µM*	13µM*	4%	-5%	2%	8.9µM*	-28%	?	RECQ1 inh conf=?;RECQ1 ADP FP=?
O=C1OCCC1N(C(=O)C1CC1)c1cccc(Cl)c1 (stereo not drawn)	-10%	-5%	.	-5%	-2%	2%	.	.	.	.	.
CS(=O)(=O)Nc1ccc([N+](=O)[O-])cc1Oc1ccccc1	?	-5%	11%[56.9 µM]	6%	-3%	-4%	.	-6%[57.1 µM]	?	.	.
CCOC(=O)CNC(=O)O[C@H]1C(=O)c2ccc(OC)cc2O[C@@H]1c1ccc2c(c1)OCO2	.	6%	.	7%	-2%	-1%	.	.	.	.	.
O=C(OCC1OC(OC(=O)c2cc(O)c(O)c(OC(=O)c3cc(O)c(O)c(O)c3)c2)[C@@H](OC(=O)c2cc(O)c(O)c(OC(=O)c3cc(O)c(O)c(O)c3)c2)C(OC(=O)c2cc(O)c(O)c(OC(=O)c3cc(O)c(O)c(O)c3)c2)C1OC(=O)c1cc(O)c(O)c(OC(=O)c2cc(O)c(O)c(O)c2)c1)c1cc(O)c(O)c(OC(=O)c2cc(O)c(O)c(O)c2)c1 (stereo partly drawn)	3.5µM*	24%[56.1 µM]	.	0.032µM*	.	0.071µM*	.	5µM*	0.0032µM*	.	.	RECQ1 inh conf=1.1µM*;RECQ1 ADP FP=?
O=c1oc2c(O)c(O)cc3c(=O)oc4c(O)c(O)cc1c4c23	?	0.1µM*	?	0.56µM*	0.045µM*!	2µM*	0.089µM*	?	0.014µM*	28µM*	.	RECQ1 inh conf=?;RECQ1 ADP FP=4.5µM*
COc1ccc(C2Nc3ccccc3C(=O)N2Cc2cccc(Cl)c2)cc1COc1ccc(NC(C)=O)cc1 (stereo not drawn)	.	1%	.	.	.	.	.	.	.	.	.
COc1ccc(S(=O)(=O)Nc2c3ccccc3nc(=O)n2-c2ccccc2)cc1	-3%	0%	-9%	i	18%	-8%	.	.	.	.	.
Clc1ccc(N2N=C(c3cccs3)CC2c2ccco2)cc1 (stereo not drawn)	-26%	.	-8%	-18%	12%	-11%	.	.	-31%	.	.

Bioassay records from PubChem BioAssay.
